# How the values were obtained:
# Test in all cases: DAPPL (digital affinity profiling via proximity ligation, sequencing); 10 mM Tris-HCl pH 7.5, 50 mM NaCl, 1 mM DTT, 4% glycerol, room temperature, 30 min; GST-TFs on glutathione beads, 16-mer random dsDNA library, 0.1% formaldehyde crosslink after washing; high values mean tight binding
# FLI1 = target: T1, FLI1 (Homo sapiens, UniProt Q01543 1-452); settings: protein: recombinant; tags: N-terminal GST; dsDNA, one strand shown
# T1 sequence: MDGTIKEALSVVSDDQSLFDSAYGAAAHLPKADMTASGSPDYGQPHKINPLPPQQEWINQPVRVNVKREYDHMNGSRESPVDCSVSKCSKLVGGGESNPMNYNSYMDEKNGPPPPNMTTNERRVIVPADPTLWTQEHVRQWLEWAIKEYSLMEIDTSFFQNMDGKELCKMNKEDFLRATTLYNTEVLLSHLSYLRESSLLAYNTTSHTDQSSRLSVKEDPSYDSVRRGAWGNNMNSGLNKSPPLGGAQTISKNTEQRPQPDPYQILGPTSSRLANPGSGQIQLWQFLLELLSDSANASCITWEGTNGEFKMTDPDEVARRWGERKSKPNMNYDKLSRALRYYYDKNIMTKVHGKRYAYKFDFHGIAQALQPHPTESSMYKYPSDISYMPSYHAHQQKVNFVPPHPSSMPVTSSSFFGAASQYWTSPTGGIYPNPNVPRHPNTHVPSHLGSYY
# How it was run: (§1)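 GST fusions of human transcription factors were expressed in yeast and captured with glutathione beads. Once given DNA barcodes and pooled alongside a tag-only sample, they were incubated for 30 min at room temperature with 200 nmole of a random double-stranded 16-mer DNA library in Tris/NaCl/DTT/glycerol buffer, then washed, crosslinked (0.1% formaldehyde), proximity-ligated, PCR-amplified and sequenced on an Illumina NextSeq500. The binding signal of each hexamer is its read frequency for a factor divided by its frequency for the tag-only sample.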
# ELK1 = target: T2, ELK1 (Homo sapiens, UniProt P19419 1-428); settings: protein: recombinant; tags: N-terminal GST; dsDNA, one strand shown
# T2 sequence: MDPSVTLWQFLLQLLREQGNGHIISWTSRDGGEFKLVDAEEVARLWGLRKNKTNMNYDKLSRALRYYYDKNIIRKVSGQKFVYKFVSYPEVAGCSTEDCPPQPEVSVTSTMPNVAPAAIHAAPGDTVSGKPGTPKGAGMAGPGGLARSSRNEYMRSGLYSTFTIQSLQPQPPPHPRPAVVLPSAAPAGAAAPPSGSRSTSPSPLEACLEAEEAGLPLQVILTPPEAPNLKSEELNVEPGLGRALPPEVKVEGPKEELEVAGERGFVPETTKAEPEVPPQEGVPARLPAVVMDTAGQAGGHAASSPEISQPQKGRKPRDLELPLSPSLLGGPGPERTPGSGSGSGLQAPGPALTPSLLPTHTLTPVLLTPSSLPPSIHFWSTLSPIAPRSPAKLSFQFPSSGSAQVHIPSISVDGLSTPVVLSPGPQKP
# How it was run: as §1
# GABPA = target: T3, GABPA (Homo sapiens, UniProt Q06546 1-454); settings: protein: recombinant; tags: N-terminal GST; dsDNA, one strand shown
# T3 sequence: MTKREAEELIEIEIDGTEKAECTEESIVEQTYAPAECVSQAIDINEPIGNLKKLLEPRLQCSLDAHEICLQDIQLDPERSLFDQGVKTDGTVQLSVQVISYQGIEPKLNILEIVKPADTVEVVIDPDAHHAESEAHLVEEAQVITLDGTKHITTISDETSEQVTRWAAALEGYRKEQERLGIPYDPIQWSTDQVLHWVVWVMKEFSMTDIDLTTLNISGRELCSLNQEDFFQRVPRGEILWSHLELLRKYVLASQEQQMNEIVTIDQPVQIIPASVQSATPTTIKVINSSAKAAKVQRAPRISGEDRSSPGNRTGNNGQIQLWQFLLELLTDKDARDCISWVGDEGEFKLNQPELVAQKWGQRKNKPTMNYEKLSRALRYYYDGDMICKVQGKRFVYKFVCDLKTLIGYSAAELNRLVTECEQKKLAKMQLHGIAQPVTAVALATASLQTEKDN
# How it was run: as §1
# ERG = target: T4, ERG (Homo sapiens, UniProt P11308 1-479); settings: protein: recombinant; tags: N-terminal GST; dsDNA, one strand shown
# T4 sequence: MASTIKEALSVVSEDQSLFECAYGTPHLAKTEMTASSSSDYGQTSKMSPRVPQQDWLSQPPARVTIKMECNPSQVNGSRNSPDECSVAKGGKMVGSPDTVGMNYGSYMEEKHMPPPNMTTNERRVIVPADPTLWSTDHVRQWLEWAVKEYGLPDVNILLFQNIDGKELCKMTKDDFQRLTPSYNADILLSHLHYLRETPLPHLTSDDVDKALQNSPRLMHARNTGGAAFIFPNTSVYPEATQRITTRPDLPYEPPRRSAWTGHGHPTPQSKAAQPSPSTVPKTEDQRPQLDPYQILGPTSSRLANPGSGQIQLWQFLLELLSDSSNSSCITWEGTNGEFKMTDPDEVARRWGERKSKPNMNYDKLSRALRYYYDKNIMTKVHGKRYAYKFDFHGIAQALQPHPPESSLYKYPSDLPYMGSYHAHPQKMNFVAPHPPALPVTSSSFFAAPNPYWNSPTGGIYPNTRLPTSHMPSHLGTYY
# How it was run: as §1
# ELF1 = ELF1 (Homo sapiens, UniProt P32519 1-619); settings: protein: recombinant; tags: N-terminal GST; dsDNA, one strand shown
# How it was run: as §1
# EHF = target: T5, EHF (Homo sapiens, UniProt Q9NZC4 1-300); settings: protein: recombinant; tags: N-terminal GST; dsDNA, one strand shown
# T5 sequence: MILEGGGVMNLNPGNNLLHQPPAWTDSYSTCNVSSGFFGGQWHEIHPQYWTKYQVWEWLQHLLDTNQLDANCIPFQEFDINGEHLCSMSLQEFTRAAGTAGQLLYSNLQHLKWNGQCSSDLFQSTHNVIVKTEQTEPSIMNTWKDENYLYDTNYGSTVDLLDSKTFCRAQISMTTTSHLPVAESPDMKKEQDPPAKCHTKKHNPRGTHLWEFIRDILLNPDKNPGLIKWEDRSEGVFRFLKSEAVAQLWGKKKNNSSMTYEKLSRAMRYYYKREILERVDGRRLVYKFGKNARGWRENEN
# How it was run: as §1
# SPI1 = SPI1 (Homo sapiens, UniProt P17947 1-270); settings: protein: recombinant; tags: N-terminal GST; dsDNA, one strand shown
# How it was run: as §1
# SPIB = SPIB (Homo sapiens, UniProt Q01892 1-262); settings: protein: recombinant; tags: N-terminal GST; dsDNA, one strand shown
# How it was run: as §1
# ELK3 = target: T6, ELK3 (Homo sapiens, UniProt P41970 1-407); settings: protein: recombinant; tags: N-terminal GST; dsDNA, one strand shown
# T6 sequence: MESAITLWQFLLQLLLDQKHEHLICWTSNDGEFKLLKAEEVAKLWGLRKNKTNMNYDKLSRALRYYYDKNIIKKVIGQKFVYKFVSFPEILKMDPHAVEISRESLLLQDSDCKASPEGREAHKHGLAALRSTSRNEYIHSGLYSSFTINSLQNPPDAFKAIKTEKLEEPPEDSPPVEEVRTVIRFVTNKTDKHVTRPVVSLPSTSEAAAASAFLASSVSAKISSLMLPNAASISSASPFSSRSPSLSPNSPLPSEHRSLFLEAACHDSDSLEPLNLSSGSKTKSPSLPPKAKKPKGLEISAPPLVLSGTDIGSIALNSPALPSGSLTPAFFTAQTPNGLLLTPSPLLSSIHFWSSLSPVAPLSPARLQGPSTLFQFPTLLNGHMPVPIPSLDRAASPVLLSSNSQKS
# How it was run: as §1
# FEV = target: T7, FEV (Homo sapiens, UniProt Q99581 1-238); settings: protein: recombinant; tags: N-terminal GST; dsDNA, one strand shown
# T7 sequence: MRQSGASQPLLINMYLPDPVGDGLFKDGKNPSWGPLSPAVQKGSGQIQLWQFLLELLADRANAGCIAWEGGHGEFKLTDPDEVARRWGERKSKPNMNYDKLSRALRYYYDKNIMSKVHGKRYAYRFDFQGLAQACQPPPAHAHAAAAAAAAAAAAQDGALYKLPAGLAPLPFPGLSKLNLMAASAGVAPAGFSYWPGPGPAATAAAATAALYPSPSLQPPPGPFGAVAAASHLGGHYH
# How it was run: as §1
# ETV5 = ETV5 (Homo sapiens, UniProt P41161 1-510); settings: protein: recombinant; tags: N-terminal GST; dsDNA, one strand shown
# How it was run: as §1
# HSF1 = HSF1 (Homo sapiens, UniProt Q00613 1-529); settings: protein: recombinant; tags: N-terminal GST; chain copies: 3; dsDNA, one strand shown
# How it was run: as §1
# SPIC = target: T8, SPIC (Homo sapiens, UniProt Q8N5J4 1-248); settings: protein: recombinant; tags: N-terminal GST; dsDNA, one strand shown
# T8 sequence: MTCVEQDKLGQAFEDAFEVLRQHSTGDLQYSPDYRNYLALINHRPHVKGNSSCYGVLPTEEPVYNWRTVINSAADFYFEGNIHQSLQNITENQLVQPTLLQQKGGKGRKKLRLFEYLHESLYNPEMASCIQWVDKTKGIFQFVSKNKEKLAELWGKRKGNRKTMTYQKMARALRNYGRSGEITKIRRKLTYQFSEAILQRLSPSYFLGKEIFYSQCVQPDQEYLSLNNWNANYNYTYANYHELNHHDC
# How it was run: as §1
# ELF4 = ELF4 (Homo sapiens, UniProt Q99607 1-663); settings: protein: recombinant; tags: N-terminal GST; dsDNA, one strand shown
# How it was run: as §1
# ELK4 = target: T9, ELK4 (Homo sapiens, UniProt P28324-2 1-405); settings: protein: recombinant; tags: N-terminal GST; dsDNA, one strand shown
# T9 sequence: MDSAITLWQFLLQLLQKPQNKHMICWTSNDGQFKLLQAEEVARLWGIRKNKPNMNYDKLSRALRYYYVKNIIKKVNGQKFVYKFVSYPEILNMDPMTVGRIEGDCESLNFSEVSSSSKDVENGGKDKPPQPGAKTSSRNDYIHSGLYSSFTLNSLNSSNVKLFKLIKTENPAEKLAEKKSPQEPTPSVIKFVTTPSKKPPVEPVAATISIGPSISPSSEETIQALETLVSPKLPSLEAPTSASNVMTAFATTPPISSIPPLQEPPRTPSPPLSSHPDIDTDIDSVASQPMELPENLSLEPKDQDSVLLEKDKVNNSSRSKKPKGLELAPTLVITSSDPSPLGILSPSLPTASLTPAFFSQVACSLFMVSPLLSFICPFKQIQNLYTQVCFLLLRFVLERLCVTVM
# How it was run: as §1
# ETV2 = target: T10, ETV2 (Homo sapiens, UniProt O00321 1-342); settings: protein: recombinant; tags: N-terminal GST; dsDNA, one strand shown
# T10 sequence: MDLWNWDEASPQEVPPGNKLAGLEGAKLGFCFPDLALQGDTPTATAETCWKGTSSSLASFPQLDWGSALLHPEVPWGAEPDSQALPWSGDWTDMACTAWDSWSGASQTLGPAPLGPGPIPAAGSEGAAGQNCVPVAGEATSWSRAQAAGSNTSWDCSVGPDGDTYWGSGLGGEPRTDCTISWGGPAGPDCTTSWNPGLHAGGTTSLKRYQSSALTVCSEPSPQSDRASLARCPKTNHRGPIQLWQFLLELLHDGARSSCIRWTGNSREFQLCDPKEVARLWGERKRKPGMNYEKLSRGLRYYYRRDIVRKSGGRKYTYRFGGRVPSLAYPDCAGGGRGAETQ
# How it was run: as §1
# ELF3 = target: T11, ELF3 (Homo sapiens, UniProt P78545 1-371); settings: protein: recombinant; tags: N-terminal GST; dsDNA, one strand shown
# T11 sequence: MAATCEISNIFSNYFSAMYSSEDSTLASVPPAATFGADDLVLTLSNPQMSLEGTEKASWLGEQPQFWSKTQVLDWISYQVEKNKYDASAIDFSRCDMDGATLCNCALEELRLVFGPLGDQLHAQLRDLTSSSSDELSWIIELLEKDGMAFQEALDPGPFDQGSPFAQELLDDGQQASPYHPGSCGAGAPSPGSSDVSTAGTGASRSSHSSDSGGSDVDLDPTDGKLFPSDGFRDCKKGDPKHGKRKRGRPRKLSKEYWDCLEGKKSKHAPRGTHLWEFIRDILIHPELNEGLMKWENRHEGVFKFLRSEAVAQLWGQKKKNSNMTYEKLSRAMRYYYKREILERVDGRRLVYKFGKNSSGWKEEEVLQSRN
# How it was run: as §1
# CRX = CRX (Homo sapiens, UniProt O43186 1-299); settings: protein: recombinant; tags: N-terminal GST; dsDNA, one strand shown
# How it was run: as §1
# ETV1 = ETV1 (Homo sapiens, UniProt P50549 1-477); settings: protein: recombinant; tags: N-terminal GST; dsDNA, one strand shown
# How it was run: as §1
# Chain of SPIB (Q01892 whole entry): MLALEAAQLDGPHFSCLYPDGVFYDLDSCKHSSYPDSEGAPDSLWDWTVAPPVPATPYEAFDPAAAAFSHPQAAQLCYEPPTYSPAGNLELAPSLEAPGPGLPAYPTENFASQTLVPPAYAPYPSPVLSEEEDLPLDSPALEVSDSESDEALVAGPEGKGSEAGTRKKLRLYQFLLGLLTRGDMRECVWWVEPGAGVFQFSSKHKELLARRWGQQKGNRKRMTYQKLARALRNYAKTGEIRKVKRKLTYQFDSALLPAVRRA
# Chain of CRX (O43186 whole entry): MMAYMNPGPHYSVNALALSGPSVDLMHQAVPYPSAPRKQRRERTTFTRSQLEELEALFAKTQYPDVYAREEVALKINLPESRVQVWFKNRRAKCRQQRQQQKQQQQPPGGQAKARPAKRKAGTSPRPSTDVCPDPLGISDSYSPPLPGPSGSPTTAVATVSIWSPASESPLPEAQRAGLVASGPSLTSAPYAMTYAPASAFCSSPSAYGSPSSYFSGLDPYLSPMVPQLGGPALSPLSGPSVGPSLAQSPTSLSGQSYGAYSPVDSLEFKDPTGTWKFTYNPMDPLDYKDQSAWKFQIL
# Chain of HSF1 (Q00613 whole entry): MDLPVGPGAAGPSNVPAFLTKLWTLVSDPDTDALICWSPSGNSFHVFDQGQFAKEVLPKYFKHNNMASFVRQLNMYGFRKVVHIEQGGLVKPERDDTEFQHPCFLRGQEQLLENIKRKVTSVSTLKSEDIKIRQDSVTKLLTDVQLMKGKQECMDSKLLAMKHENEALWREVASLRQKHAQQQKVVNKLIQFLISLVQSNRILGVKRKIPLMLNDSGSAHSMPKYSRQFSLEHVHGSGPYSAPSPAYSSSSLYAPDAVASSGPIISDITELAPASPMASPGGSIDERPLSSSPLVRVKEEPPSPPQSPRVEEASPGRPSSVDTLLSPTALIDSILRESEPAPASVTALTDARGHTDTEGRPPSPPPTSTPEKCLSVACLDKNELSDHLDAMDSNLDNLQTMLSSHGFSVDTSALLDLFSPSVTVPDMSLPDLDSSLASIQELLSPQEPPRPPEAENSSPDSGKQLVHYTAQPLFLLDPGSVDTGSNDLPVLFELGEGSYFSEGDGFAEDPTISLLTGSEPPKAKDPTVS
# Chain of ETV1 (P50549 whole entry): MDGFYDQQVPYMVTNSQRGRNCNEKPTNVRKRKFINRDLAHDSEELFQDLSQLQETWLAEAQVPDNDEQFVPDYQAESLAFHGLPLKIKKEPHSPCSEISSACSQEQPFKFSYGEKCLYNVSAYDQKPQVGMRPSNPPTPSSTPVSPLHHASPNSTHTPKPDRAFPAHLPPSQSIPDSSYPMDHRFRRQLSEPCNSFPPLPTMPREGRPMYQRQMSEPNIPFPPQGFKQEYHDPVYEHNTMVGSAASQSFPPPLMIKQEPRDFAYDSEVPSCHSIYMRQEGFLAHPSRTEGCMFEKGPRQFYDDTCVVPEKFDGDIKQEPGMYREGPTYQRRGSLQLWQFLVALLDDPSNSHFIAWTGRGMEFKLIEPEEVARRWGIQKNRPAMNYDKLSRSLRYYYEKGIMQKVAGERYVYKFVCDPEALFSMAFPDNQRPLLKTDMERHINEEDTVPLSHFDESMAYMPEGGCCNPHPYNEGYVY
# Chain of ELF4 (Q99607 whole entry): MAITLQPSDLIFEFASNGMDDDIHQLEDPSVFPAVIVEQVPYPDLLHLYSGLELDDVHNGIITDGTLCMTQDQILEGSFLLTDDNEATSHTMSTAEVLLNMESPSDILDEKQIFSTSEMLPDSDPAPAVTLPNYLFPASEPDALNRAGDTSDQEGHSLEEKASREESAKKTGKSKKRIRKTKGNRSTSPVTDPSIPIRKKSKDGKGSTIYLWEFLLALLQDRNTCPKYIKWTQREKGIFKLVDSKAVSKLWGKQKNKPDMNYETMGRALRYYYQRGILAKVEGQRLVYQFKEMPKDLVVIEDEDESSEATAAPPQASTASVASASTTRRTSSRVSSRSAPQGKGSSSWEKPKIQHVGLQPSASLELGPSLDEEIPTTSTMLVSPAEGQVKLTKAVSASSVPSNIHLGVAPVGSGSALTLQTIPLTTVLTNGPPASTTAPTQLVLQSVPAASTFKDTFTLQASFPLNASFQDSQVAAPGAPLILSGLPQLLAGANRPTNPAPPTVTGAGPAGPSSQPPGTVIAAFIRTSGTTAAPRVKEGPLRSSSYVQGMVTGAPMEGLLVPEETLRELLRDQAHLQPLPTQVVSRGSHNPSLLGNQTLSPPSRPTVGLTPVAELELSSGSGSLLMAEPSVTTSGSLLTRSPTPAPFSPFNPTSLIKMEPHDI
# Chain of ELF1 (P32519 whole entry): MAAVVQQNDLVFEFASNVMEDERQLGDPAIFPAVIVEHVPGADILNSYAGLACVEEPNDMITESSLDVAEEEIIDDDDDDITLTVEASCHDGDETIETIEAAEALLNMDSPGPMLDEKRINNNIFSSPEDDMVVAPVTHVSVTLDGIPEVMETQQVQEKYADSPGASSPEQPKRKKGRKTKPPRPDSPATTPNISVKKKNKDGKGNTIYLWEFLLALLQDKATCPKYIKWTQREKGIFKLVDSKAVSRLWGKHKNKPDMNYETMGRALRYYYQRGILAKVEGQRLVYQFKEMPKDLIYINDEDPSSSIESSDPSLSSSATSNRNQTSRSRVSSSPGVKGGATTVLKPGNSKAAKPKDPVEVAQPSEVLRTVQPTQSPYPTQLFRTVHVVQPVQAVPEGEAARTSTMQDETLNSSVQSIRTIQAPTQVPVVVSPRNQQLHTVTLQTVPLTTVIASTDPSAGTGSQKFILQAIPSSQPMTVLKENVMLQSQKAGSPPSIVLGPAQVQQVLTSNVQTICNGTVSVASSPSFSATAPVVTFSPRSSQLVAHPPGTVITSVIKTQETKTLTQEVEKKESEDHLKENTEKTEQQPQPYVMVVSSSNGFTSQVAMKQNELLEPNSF
# Chain of ETV5 (P41161 whole entry): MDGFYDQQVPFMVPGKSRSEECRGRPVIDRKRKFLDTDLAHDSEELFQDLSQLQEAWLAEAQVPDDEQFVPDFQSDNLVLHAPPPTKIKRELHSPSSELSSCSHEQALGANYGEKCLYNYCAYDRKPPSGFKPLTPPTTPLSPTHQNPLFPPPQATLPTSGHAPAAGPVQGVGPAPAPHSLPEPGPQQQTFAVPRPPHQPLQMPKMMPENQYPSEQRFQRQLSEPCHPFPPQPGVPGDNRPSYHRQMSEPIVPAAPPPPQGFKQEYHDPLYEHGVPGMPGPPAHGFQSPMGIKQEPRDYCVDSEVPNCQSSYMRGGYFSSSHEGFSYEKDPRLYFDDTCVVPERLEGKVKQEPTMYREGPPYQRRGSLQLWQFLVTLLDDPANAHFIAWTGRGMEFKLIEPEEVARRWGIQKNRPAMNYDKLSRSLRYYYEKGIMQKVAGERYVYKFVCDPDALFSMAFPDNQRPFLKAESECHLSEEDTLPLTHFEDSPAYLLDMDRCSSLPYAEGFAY
sequence,measurement,setting,value
TTTTTA,binding signal,FLI1,"1.23 fold enrichment (6-mer frequency, TF over GST control)"
same,binding signal,ELK1,"1.2 fold enrichment (6-mer frequency, TF over GST control)"
same,binding signal,GABPA,"1.23 fold enrichment (6-mer frequency, TF over GST control)"
same,binding signal,ERG,"1.25 fold enrichment (6-mer frequency, TF over GST control)"
same,binding signal,ELF1,"1.35 fold enrichment (6-mer frequency, TF over GST control)"
same,binding signal,EHF,"1.37 fold enrichment (6-mer frequency, TF over GST control)"
same,binding signal,SPI1,"1.47 fold enrichment (6-mer frequency, TF over GST control)"
same,binding signal,SPIB,"1.37 fold enrichment (6-mer frequency, TF over GST control)"
same,binding signal,ELK3,"1.3 fold enrichment (6-mer frequency, TF over GST control)"
same,binding signal,FEV,"1.34 fold enrichment (6-mer frequency, TF over GST control)"
same,binding signal,ETV5,"1.3 fold enrichment (6-mer frequency, TF over GST control)"
same,binding signal,HSF1,"1.42 fold enrichment (6-mer frequency, TF over GST control)"
same,binding signal,SPIC,"1.32 fold enrichment (6-mer frequency, TF over GST control)"
same,binding signal,ELF4,"1.34 fold enrichment (6-mer frequency, TF over GST control)"
same,binding signal,ELK4,"1.37 fold enrichment (6-mer frequency, TF over GST control)"
same,binding signal,ETV2,"1.38 fold enrichment (6-mer frequency, TF over GST control)"
same,binding signal,ELF3,"1.43 fold enrichment (6-mer frequency, TF over GST control)"
same,binding signal,CRX,"1.65 fold enrichment (6-mer frequency, TF over GST control)"
same,binding signal,ETV1,"1.32 fold enrichment (6-mer frequency, TF over GST control)"

# From paper PMC7862700, “An all-to-all approach to the identification of sequence-specific readers for epigenetic DNA modifications on cytosine”
